Experimental findings from publication PMC4336329 (PLoS ONE, 2015) are described below.

Hit rate of the full screen: of about 310,000 compounds, about 14,000 (4.5%) showed an effect of 50% or more. Effects have a minus sign here. Only a selection was taken, and strong results are over-represented in it overall.
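Note: peak tail current of the secondary pulse compared with the same well before compound.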

Sequence of human ether-à-go-go-related gene (hERG) potassium channel (Q12809 whole entry, looked up): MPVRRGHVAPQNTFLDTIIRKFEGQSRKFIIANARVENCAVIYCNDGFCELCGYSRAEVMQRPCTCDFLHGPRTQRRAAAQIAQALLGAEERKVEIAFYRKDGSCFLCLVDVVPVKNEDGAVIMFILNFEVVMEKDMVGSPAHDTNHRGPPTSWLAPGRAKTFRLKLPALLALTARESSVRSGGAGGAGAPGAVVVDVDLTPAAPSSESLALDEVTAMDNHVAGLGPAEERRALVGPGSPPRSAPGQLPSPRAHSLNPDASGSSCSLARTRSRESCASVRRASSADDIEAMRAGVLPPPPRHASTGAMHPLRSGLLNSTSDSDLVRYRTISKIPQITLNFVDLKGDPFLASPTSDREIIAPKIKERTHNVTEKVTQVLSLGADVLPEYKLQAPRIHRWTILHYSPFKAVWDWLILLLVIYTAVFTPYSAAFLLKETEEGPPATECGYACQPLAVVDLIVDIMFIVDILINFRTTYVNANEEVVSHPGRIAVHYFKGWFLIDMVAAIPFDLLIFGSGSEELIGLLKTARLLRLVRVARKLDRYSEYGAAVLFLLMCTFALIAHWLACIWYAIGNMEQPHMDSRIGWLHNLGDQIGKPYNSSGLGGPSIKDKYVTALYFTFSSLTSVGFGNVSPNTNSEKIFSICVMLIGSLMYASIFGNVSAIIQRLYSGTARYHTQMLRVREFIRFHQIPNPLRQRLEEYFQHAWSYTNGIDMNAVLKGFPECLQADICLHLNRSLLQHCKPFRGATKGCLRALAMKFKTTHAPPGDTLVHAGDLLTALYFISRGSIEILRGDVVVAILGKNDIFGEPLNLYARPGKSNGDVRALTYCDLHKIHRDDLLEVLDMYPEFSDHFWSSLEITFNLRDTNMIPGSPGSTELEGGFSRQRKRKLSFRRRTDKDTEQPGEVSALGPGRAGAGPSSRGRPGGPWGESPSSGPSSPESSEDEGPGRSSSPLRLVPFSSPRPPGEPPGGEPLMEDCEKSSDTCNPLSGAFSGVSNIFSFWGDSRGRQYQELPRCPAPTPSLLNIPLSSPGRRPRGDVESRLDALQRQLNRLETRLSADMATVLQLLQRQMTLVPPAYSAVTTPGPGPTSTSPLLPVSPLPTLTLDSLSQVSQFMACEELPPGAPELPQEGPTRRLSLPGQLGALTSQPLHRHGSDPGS

This test has as its target human ether-à-go-go-related gene (hERG) potassium channel (human, UniProt Q12809). The experiment in a line: primary screen, population patch clamp on CHO cells stably expressing hERG; higher = less effect of the substance.
Regarding `CC(C)(C)c1ccc(OCC(=O)NCCN2CCCC2)cc1.Cl`, the “hERG current change (%, negative = inhibition) at 10uM” value is reported as -33.7%. With `CCOC(=O)c1cc2c(=O)n3cccc(C)c3nc2n(CCOC)c1=NC(C)=O` the figure was -16.3%.

For the molecule `COc1cccc(C(=O)C2CCCN(Cc3ccccn3)C2)c1` (stereo not shown), the “hERG current change (%, negative = inhibition) at 10uM” value is recorded as -26%. For `CCN1CCN(Cc2ccc(NC(=O)c3cc(NC(=O)c4cc(-c5ccc(OC)cc5)n[nH]4)cc(OC)c3)cc2C(F)(F)F)CC1`, the “hERG current change (%, negative = inhibition) at 10uM” value is on record as 11.9%. With `Cc1nn(-c2nc3ccccc3s2)c(N)c1Sc1ccc(F)cc1` the figure was 7.4%. Then `Cn1nc(C(=O)N2CCN(c3ccccc3)CC2)c2c1-c1ccccc1S(=O)(=O)C2`, with -40.9%; and `CCCNC(=O)C(=O)N/N=C/c1ccc(OCc2ccccc2)cc1`, with 26.9%; and `OCC1(Cc2ccccc2F)CCCN(Cc2c(F)ccc(F)c2F)C1` (stereo not shown), with -55.5%. Consider `Br.CC(C)CC(N)C(=O)OCc1ccc([N+](=O)[O-])cc1` (stereo not shown), for which the “hERG current change (%, negative = inhibition) at 10uM” value was 7.33%. Regarding `O=C(c1cccs1)N1CCN(C2CCN(Cc3ccccc3)CC2)CC1`, the “hERG current change (%, negative = inhibition) at 10uM” value is listed as -64.3%. On to `COc1c(O)ccc(/C=N/NC(=O)c2ccc3c(c2)OCCO3)c1[N+](=O)[O-]`, for which the “hERG current change (%, negative = inhibition) at 10uM” value was 7.36%. Then `Brc1cnc(N2CCCCC2)nc1N1CCOCC1`, with -6.45%; and `CC1Cc2ccccc2N1C(=O)CSc1nnc2n1C(C)(C)Cc1ccccc1-2` (stereo not shown), with -3.06%. As for `CC(=O)N1Cc2cc(N)ccc2Oc2ccccc21`, the “hERG current change (%, negative = inhibition) at 10uM” value stood at 9.9%. With `CCC(=O)N(CCc1ccccc1C)Cc1cc2cc3c(cc2[nH]c1=O)OCO3`, the “hERG current change (%, negative = inhibition) at 10uM” value came out at -3.05%. Take `CCOC(=O)c1[nH]c2ccc(OC)cc2c1NC(=O)CCN1CCN(Cc2ccccc2)CC1`: the “hERG current change (%, negative = inhibition) at 10uM” value is listed as -57.1%. Then `COc1ccc2cc(C#N)c(SCC(=O)N3CC(=O)Nc4ccccc43)nc2c1`, with 14.9%.

On to `CCn1nc(C(=O)OCC(=O)NC(C)C)c2ccccc2c1=O`, for which the “hERG current change (%, negative = inhibition) at 10uM” value stood at 8.88%. Then `CC(C)n1cc(CN2CCCC(C(=O)Nc3cccc(-c4cc5ccccc5[nH]4)c3)C2)cn1` (stereo not shown), with -46.3%; and `CC(C)(C)OC(=O)N1CCC(CC2CC(c3ccc(Cl)cc3)=NO2)(C(=O)NCC2CCCCC2)CC1` (stereo not shown), with -19.5%; and `O=C(c1ccc(-n2cnnn2)cc1)N1CCN(C(c2ccccc2)c2ccccc2)CC1`, with -64.7%. Regarding `COC(=O)C1=C(c2ccc(F)cc2F)C[C@@H]2CC[C@H]1N2C(=O)NCc1ccc(F)cc1`, the “hERG current change (%, negative = inhibition) at 10uM” value was -46.4%. As for `COc1ccc(-c2cc(C3CCN(C(=O)OC(C)(C)C)CC3)[nH]n2)cc1`, the “hERG current change (%, negative = inhibition) at 10uM” value is -26.4%. `O=c1c2cc3c(cc2[nH]c(=S)n1CCN1CCOCC1)OCO3`: the “hERG current change (%, negative = inhibition) at 10uM” value is 9.66%. With `C/C(=N\Nc1ccc2nncn2n1)c1ccc(Br)s1` the figure was 6.83%.

Take `COc1ccc(S(=O)(=O)NCc2ccccn2)c(C)c1C`: the “hERG current change (%, negative = inhibition) at 10uM” value was 0.26%. On to `Nc1cc(=O)[nH]c(SCC(=O)Nc2ccccc2Sc2ccc(Cl)cc2)n1`, for which the “hERG current change (%, negative = inhibition) at 10uM” value was 14.5%.

`O=C(Nc1ccc(-c2nc3ccccc3[nH]2)cc1)c1ccc2c(c1)OCO2`: the “hERG current change (%, negative = inhibition) at 10uM” value amounted to 6.85%. Turning to `Cc1ccc(/C=C2/C(=O)NC(=O)N(Cc3ccc(F)cc3)C2=O)o1`, the “hERG current change (%, negative = inhibition) at 10uM” value worked out at 19.6%. In the case of `Oc1cc2ccccc2cc1-c1nnc2n1-c1ccccc1SC2`, the “hERG current change (%, negative = inhibition) at 10uM” value is recorded as -8.27%.

Turning to `CCOc1ccc(C(=O)NC(=S)Nc2ncccc2C)cc1[N+](=O)[O-]`, the “hERG current change (%, negative = inhibition) at 10uM” value is given as -67.6%. As for `O=C(Nc1ccc2c(c1)OCO2)N1CCN(c2ccc(F)cc2)CC1`, the “hERG current change (%, negative = inhibition) at 10uM” value amounted to -28%. Then `Cc1noc(/C=C/c2cccs2)c1S(=O)(=O)N1CCC(C(=O)NCCCN2CCC(C)CC2)CC1`, with -83.7%; and `COc1ccc(N/C=C2\CCc3ccccc3C2=O)cc1`, with 0.787%. Then `COc1ccc(CNC(=O)CN(Cc2ccc(C)cc2)C(=O)c2csnn2)cc1`, with -36.1%; and `CC1CC(C)CN(CCCNC(=O)c2csc3c2CCCCC3)C1` (stereo not shown), with -61.2%.

As to `COc1cc(N/C=C2\CC(=O)NC(C)=C2C#N)cc(OC)c1OC`, the “hERG current change (%, negative = inhibition) at 10uM” value is reported as 19.6%. Then `COc1cc(OC)c(OC)cc1CN1CCN(Cc2cccc(F)c2)CC1.O=C(O)C(=O)O`, with 10.2%; and `O=C(c1cc(COc2ccc(F)cc2Cl)on1)N1CCSCC1`, with -4.58%; and `Cc1ccc(OCC(O)CN2CCc3ccccc3C2)c(C)c1.Cl` (stereo not shown), with -72.3%. With `CSc1nc(N)n2nc(-c3ccc(Cl)cc3)cc2n1` the figure was 5.44%; with `Cc1ccccc1-c1nc(CN2CCCC(C(=O)NCc3cccnc3)C2)c(C)o1` (stereo not shown), -64%. For `Cn1ccnc1SCc1ccc([N+](=O)[O-])cc1`, the “hERG current change (%, negative = inhibition) at 10uM” value is -2.75%.
